Reference: PubChem BioAssay AID1159580 (chemical genetic matrix, 2015)
Several values for one entry are separate records, joined by “and”; a condition that tells them apart may be missing. Identical values can stand only once. Hit rate of the full screen: of about 5,500 compounds, about 2,000 (36%) were called active. Roughly 18% stayed inconclusive and do not appear here. Rule as the data show it: active = normalized growth mostly below about 0.91 (no sharp cut-off); inconclusive = no clear call, values can overlap the other calls; inactive = mostly above about 0.92. The list shows a part of the results.

Experiment: chemical genetic growth profiling, strain panel (AID 1159580);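 also: tested at 20 µM; growth read once vehicle control cultures reached saturation at 30 °C; 1 = growth at the plate median or of vehicle wells; lower values mean less growth of the strain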
Details: S. cerevisiae deletion strains, growth OD

Measured: normalized growth

CCNC(=O)CC[C@H](N)C(=O)O
inactive: locus YAL021C, strain ccr4, hits give low values 0.995 | locus YAL026C, strain drs2, hits give low values 1 | locus YAL030W, strain snc1, hits give low values 0.998 | locus YBL061C, strain skt5, hits give low values 0.993 | locus YBR009C, strain hhf1, hits give low values 1.02 | locus YBR021W, strain FUR4, hits give low values 1.03 | locus YBR023C, strain chs3, hits give low values 0.993 | locus YBR171W, strain sec66, hits give low values 1 | locus YBR229C, strain ROT2, hits give low values 0.991 | locus YBR231C, strain swc5, hits give low values 0.997 | locus YBR279W, strain paf1, hits give low values 1 | locus YCL011C, strain gbp2, hits give low values 1 | locus YCL016C, strain dcc1, hits give low values 0.996 | locus YCL029C, strain bik1, hits give low values 0.988 | locus YCL061C, strain MRC1, hits give low values 1 | locus YCL069W, strain vba3, hits give low values 1.01 | locus YCR088W, strain abp1, hits give low values 1 | locus YDL005C, strain med2, hits give low values 0.986 | locus YDL035C, strain GPR1, hits give low values 1.04 | locus YDL040C, strain nat1, hits give low values 0.998 | locus YDL074C, strain BRE1, hits give low values 1.02 | locus YDL101C, strain DUN1, hits give low values 0.965 | locus YDL134C, strain PPH21, hits give low values 1.01 | locus YDL185W, strain tfp1, hits give low values 0.996 | locus YDL192W, strain arf1, hits give low values 1 | locus YDR001C, strain nth1, hits give low values 0.997 | locus YDR069C, strain doa4, hits give low values 1.03 | locus YDR101C, strain arx1, hits give low values 1 | locus YDR137W, strain rgp1, hits give low values 1.01 | locus YDR159W, strain sac3, hits give low values 0.992 | locus YDR162C, strain NBP2, hits give low values 1.03 | locus YDR195W, strain ref2 0.994 | locus YDR297W, strain sur2, hits give low values 0.99 | locus YDR318W, strain mcm21, hits give low values 0.999 | locus YDR334W, strain swr1, hits give low values 1 | locus YDR335W, strain msn5, hits give low values 1 | locus YDR388W, hits give low values 1 | locus YDR392W, strain spt3, hits give low values 0.991 | locus YDR502C, strain sam2, hits give low values 0.999 | locus YEL003W, strain gim4, hits give low values 1.01 | locus YEL037C, strain rad23, hits give low values 0.996 | locus YEL061C, strain CIN8 (second series), hits give low values 1 | locus YEL061C, strain CIN8, hits give low values 0.999 | locus YER015W, strain faa2, hits give low values 1.01 | locus YER016W, strain bim1, hits give low values 0.991 | locus YER110C, hits give low values 0.981 | locus YER111C, strain swi4, hits give low values 1 | locus YER155C, strain BEM2 (second series), hits give low values 0.99 | locus YER155C, strain BEM2, hits give low values 0.974 | locus YER167W, strain BCK2, hits give low values 0.995 | locus YFR010W, strain ubp6, hits give low values 1 | locus YGL078C, strain dbp3, hits give low values 0.988 | locus YGL086W, strain mad1, hits give low values 1 | locus YGL167C, strain pmr1, hits give low values 0.997 | locus YGL173C, strain kem1, hits give low values 0.996 | locus YGL227W, strain vid30, hits give low values 0.992 | locus YGL240W, strain doc1, hits give low values 1 | locus YGL248W, strain PDE1, hits give low values 1 | locus YGL253W, strain hxk2, hits give low values 1 | locus YGR135W, strain pre9, hits give low values 1.01 | locus YGR252W, strain gcn5, hits give low values 1.04 | locus YHR013C, strain ard1, hits give low values 0.987 | locus YHR027C, strain rpn1, hits give low values 1.01 | locus YHR030C, strain SLT2, hits give low values 0.999 and 1.01 | locus YHR079C, strain IRE1 (second series), hits give low values 0.997 | locus YHR079C, strain IRE1, hits give low values 1.04 | locus YHR094C, strain hxt1, hits give low values 0.989 | locus YHR129C, strain ARP1, hits give low values 0.995 | locus YHR142W, strain chs7, hits give low values 1.01 | locus YHR200W, strain rpn10, hits give low values 0.994 | locus YIL066C, strain RNR3, hits give low values 1.04 | locus YIL073C, strain SPO22, hits give low values 0.979 | locus YIL125W, strain kgd1, hits give low values 0.995 | locus YIR030C, strain dcg1, hits give low values 0.994 | locus YJL092W, strain hpr5, hits give low values 0.993 | locus YJL095W, strain BCK1 (second series), hits give low values 0.99 | locus YJL095W, strain BCK1, hits give low values 1 and 1.04 | locus YJL115W, strain asf1, hits give low values 0.999 | locus YJL129C, strain trk1, hits give low values 0.999 | locus YJL134W, strain LCB3, hits give low values 0.998 | locus YJL154C, strain vps35, hits give low values 1 | locus YJL164C, strain tpk1, hits give low values 1.01 | locus YJL166W, strain qcr8, hits give low values 1 | locus YJL168C, strain set2, hits give low values 0.991 | locus YJL187C, strain SWE1 (second series), hits give low values 0.996 | locus YJR043C, strain POL32, hits give low values 1.05 | locus YJR066W, strain TOR1, hits give low values 0.958 | locus YJR075W, strain HOC1, hits give low values 0.995 | locus YKL009W, strain mrt4, hits give low values 0.986 | locus YKL068W, hits give low values 0.987 | locus YKL085W, strain MDH1 (second series), hits give low values 1.02 | locus YKL085W, strain MDH1, hits give low values 1.02 | locus YKL160W, strain elf1, hits give low values 0.999 | locus YKR001C, strain vps1, hits give low values 1 | locus YKR026C, strain gcn3, hits give low values 1 | locus YKR091W, strain srl3, hits give low values 1 | locus YLL001W, strain dnm1, hits give low values 0.997 | locus YLL026W, hits give low values 0.993 | locus YLL041C, strain sdh2, hits give low values 1 | locus YLR027C, strain aat2, hits give low values 0.997 | locus YLR039C, strain RIC1, hits give low values 1.03 | locus YLR058C, strain SHM2, hits give low values 0.998 | locus YLR102C, strain apc9, hits give low values 0.987 | locus YLR113W, strain HOG1, hits give low values 1.02 | locus YLR221C, strain rsa3, hits give low values 1.01 | locus YLR258W, strain gsy2, hits give low values 0.994 | locus YLR262C, strain YPT6 (second series), hits give low values 0.984 | locus YLR262C, strain YPT6, hits give low values 1.04 | locus YLR268W, strain sec22, hits give low values 0.986 | locus YLR320W, strain mms22, hits give low values 0.999 | locus YLR330W, strain CHS5, hits give low values 1.01 | locus YLR342W, strain FKS1 (second series), hits give low values 1.03 | locus YLR342W, strain FKS1, hits give low values 1.02 | locus YLR357W, strain rsc2, hits give low values 0.962 | locus YLR370C, strain arc18, hits give low values 1 | locus YLR371W, strain rom2, hits give low values 0.989 | locus YLR384C, strain iki3, hits give low values 0.982 | locus YLR418C, strain cdc73, hits give low values 1.02 | locus YML016C, strain PPZ1, hits give low values 0.993 | locus YML032C, strain rad52, hits give low values 1.01 | locus YML120C, strain ndi1, hits give low values 1 | locus YML124C, strain tub3, hits give low values 0.996 | locus YMR058W, strain fet3, hits give low values 0.999 | locus YMR078C, strain ctf18, hits give low values 0.996 | locus YMR125W, strain sto1, hits give low values 0.996 | locus YMR129W, hits give low values 0.991 | locus YMR205C, strain PFK2, hits give low values 1.01 | locus YMR223W, strain ubp8, hits give low values 1.01 | locus YMR231W, strain pep5, hits give low values 1 | locus YMR263W, strain SAP30, hits give low values 0.989 | locus YMR307W, strain GAS1, hits give low values 1.06 | locus YNL067W, strain RPL9B, hits give low values 0.984 | locus YNL071W, strain lat1, hits give low values 1 | locus YNL183C, strain NPR1, hits give low values 0.953 | locus YNL209W, strain ssb2, hits give low values 1.01 | locus YNL233W, strain BNI4, hits give low values 1.01 | locus YNL248C, strain rpa49, hits give low values 1 | locus YNL250W, strain rad50, hits give low values 0.975 | locus YNL271C, strain bni1, hits give low values 0.999 | locus YNL298W, strain CLA4, hits give low values 0.995 | locus YNL307C, strain MCK1, hits give low values 0.992 | locus YNL322C, strain KRE1 (second series), hits give low values 0.979 | locus YNR049C, strain mso1, hits give low values 0.984 | locus YNR052C, strain pop2, hits give low values 0.998 | locus YOL006C, strain TOP1, hits give low values 1.07 | locus YOL012C, strain htz1 1.05 | locus YOL147C, strain pex11, hits give low values 0.998 | locus YOR001W, strain rrp6, hits give low values 1 | locus YOR061W, strain CKA2, hits give low values 1 | locus YOR069W, strain VPS5, hits give low values 0.988 | locus YOR070C, strain gyp1, hits give low values 1.01 | locus YOR080W, strain dia2, hits give low values 0.99 | locus YOR083W, strain WHI5, hits give low values 0.998 | locus YOR106W, strain vam3, hits give low values 1.01 | locus YOR136W, strain idh2, hits give low values 0.983 | locus YOR144C, strain elg1, hits give low values 0.995 | locus YOR184W, strain ser1, hits give low values 1 | locus YOR231W, strain MKK1, hits give low values 1.02 | locus YOR265W, strain rbl2, hits give low values 0.991 | locus YOR270C, strain vph1, hits give low values 1.04 | locus YOR290C, strain snf2, hits give low values 1 | locus YOR316C, strain cot1, hits give low values 0.99 | locus YPL051W, strain arl3, hits give low values 0.996 | locus YPL055C, strain LGE1, hits give low values 1.03 | locus YPL078C, strain atp4, hits give low values 0.991 | locus YPL106C, strain sse1, hits give low values 0.984 | locus YPL240C, strain hsp82, hits give low values 1.01 | locus YPL256C, strain CLN2, hits give low values 1.01 | locus YPR119W, strain clb2, hits give low values 1.01 | locus YPR141C, strain kar3, hits give low values 0.985 | locus YPR163C, strain tif3, hits give low values 0.995 | locus YPR167C, strain met16, hits give low values 0.998 | strain wtn01, hits give low values 0.989
